Shown is part of a subset that was picked to be rich in hits.
ALOX12 inh – inhibitors of human 12S-lipoxygenase ALOX12; P18054; purified 12hLO, xylenol orange hydroperoxide absorbance; Potency, µM (top dose mostly 108 µM), inactives show at the highest dose activity change, negative = inhibition, usual class: inhibitors; hit rate 1.1% among 580,000; further: potency means the concentration at half of the fitted maximal effect
Target sequence (P18054 whole entry, looked up): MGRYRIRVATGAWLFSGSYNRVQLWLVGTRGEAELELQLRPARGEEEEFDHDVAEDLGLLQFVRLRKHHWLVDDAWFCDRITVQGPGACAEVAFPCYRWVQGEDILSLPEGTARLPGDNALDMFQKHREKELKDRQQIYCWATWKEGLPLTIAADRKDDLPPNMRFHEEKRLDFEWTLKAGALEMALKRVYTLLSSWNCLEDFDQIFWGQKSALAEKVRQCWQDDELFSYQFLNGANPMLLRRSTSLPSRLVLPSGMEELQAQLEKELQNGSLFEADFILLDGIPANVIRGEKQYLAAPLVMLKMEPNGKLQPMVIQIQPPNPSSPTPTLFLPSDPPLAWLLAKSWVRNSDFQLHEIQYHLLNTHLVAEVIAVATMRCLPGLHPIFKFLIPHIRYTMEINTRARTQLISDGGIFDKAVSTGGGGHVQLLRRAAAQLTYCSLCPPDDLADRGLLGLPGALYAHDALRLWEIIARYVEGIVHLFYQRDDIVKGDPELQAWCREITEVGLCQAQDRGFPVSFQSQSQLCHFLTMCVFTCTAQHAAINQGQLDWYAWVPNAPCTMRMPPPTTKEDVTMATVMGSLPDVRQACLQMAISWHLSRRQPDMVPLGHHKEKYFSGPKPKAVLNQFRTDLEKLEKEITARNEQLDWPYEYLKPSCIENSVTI
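Hydroperoxide product was detected by ferrous iron/xylenol orange as the 573 to 405 nm absorbance ratio. Arachidonic acid at 40 uM (final) was turned over for 30 min at room temperature by 150 nM human 12hLO, pH 7.0 Hepes buffer, after 15 min compound preincubation.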
HT1080 IDH1KD tx – HT-1080 IDH1 knockdown cell toxicity (counter line); hit rate 2% among 360,000; Potency, µM (highest dose often 46.1 µM), without a hit: top-dose activity, negative = toxicity, usual class: cytotoxic; HT-1080 IDH1 knockdown viability, ATP luminescence, 48 h; AID 686971;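 further: potency means the concentration at half of the fitted maximal effect; 0% = DMSO wells and -100% = cell-free medium wells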
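IDH1KD HT-1080 cells, 750/well, RPMI + 5% FBS; compound pinned after 2 h settling; 48 h, 37 °C; CellTiter-Glo luminescence; % activity normalised to DMSO and no-cell wells; curves fitted, classed by r2 and efficacy.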
HT1080-NT tox – kills 2HG-producing HT-1080-NT fibrosarcoma cells. HT-1080-NT fibrosarcoma viability, CellTiter-Glo ATP luminescence, 48 h. Potency, µM (doses to about 46.1 µM), without a hit: top-dose activity, negative = less viability, hits mostly cytotoxic. hit rate 1.6% among 360,000;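 further: NT is the 2HG producing partner of a matched IDH1 knockdown line; potency means the concentration at half of the fitted maximal effect; 0% = DMSO-treated cells and -100% = media-only wells without cells; nearly all actives have a fitted effect of over 55% in size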
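Toxicity toward the 2HG-producing NT line was scored as %Activity, normalised to DMSO and no-cell wells, from CellTiter-Glo luminescence after 48 hours' treatment.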
TDP1 cell noCPT – qHTS for Inhibitors of human tyrosyl-DNA phosphodiesterase 1 (TDP1): qHTS in cells in absence of CPT; DT40 Tdp1-/- hTDP1 cells, no CPT, ATP luminescence, 48 h; Potency, µM (doses to about 46.2 µM), for inactives: top-dose activity change, negative = growth inhibition, hits mostly inhibitors; hit rate 15% among 420,000; further: potency means the concentration at half of the fitted maximal effect; nearly all actives have a fitted effect of over 55% in size
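Cells were dispensed at 400 per well, compounds added by pin tool, plates incubated ≥48 hr at 37 °C, then CellTiter-Glo added for 30 min at room temperature before luminescence reading. Line: DT40 Tdp1-/- complemented with hTDP1; camptothecin omitted.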
IL1B secr inh – blocks inflammasome-driven IL-1 beta release. THP-1 LPS/ATP IL-1B secretion, AlphaLISA, 16 h; hits give low values. activity change, % at 57.5 µM. hit rate 4.7% among 360,000. AID 743279; in the data active means activity change below about -50%; inconclusive means mostly about -30% to -49%
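Secreted IL-1B measured by AlphaLISA bead assay after 16 h compound exposure of THP-1 cells; compounds (final up to 57.5 uM) added 1 h before LPS (250 ng/mL) and ATP (1.25 mM) stimulation; lower signal means less secretion.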
DT40 TDP1 CPT – growth inhibition of DT40 Tdp1-/-;hTDP1 cells with camptothecin (screen for TDP1 inhibitors). chicken DT40 Tdp1-/-;hTDP1 cells + 20 nM CPT, ATP luminescence, 48 h. Potency, µM (top dose mostly 46.2 µM), for inactives: top-dose activity change, negative = growth inhibition, actives largely listed as inhibitors. hit rate 12% among 420,000; further: potency means the concentration at half of the fitted maximal effect; nearly all actives have a fitted effect of over 55% in size
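Chicken DT40 Tdp1-/- cells stably complemented with human TDP1 were seeded at 400 cells/well in medium containing 20 nM camptothecin, exposed to pin-transferred compounds, and grown at 37 °C for at least 48 hr. Viability was read as ATP luminescence.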
* = called active by the depositor; ? = inconclusive; . = not tested or not shown; [ ] = another dose, or the depositor's remark. Unless noted, the call rests on the fitted dose curve; in most records, active means well fitted curve in the direction sought with a large enough effect; inconclusive means small, poorly fitted or top-dose-only effect, or another doubt; inactive means no such curve, though single readings can be large; an effect the other way counts as inactive or inconclusive. Unless noted, on the % scale 0 is the no-effect control and ±100 the full control effect.

SMILES | ALOX12 inh | HT1080 IDH1KD tx | HT1080-NT tox | TDP1 cell noCPT | IL1B secr inh | DT40 TDP1 CPT
CCC(C)c1ccc(NC(=O)C2CC3CCC2C3)cc1 (stereo unspecified) | -8.3% | -13.5% | -23.5% | 25.9µM* | -55.3* | ?
Cc1cc(S(=O)(=O)Nc2cc(C)c(O)c(C)c2)c(C)s1 | ? | ? | ? | 2.91µM* | -14.7 | 2.59µM*
O=C(CSc1ccc2ccccc2n1)N/N=C/c1ccccc1O | -2.7% | ? | ? | 5.8µM* | 299.3 | 5.17µM*
Cc1ccc(/C=c2/sc3nnc(-c4ccccc4Cl)n3c2=O)o1 | ? | 0.7% | 7.3% | 11.6µM* | 0.1 | ?
Cc1ccccc1-c1cc2nc(Nc3ccc(F)cc3)n(C)c(=O)c2s1 | ? | ? | ? | 23.1µM* | -15.5 | ?
Cc1ccc2c(c1)c1c(c(=O)n(-c3ccccc3C)c(=O)n1CC(=O)NCc1ccccc1)n2C | -25.0% | . | . | 18.4µM* | . | ?
CCCCc1ccc(-n2nnnc2SCC(=O)Nc2ccc3c(c2)OCO3)cc1 | 2.4% | . | . | . | . | .
CCc1ccc(C(=O)NCc2ccc(N3CCN(C)CC3)nc2)o1 | 1.8% | . | . | . | . | .
COc1ccccc1CNC(=O)C1CCN(Cc2cc3ccccc3n2Cc2cccc(C)c2)CC1 | -29.7% | . | . | 18.4µM* | . | 13µM*
C=CCn1c(=NC(=O)c2cccc(N3C(=O)CCC3=O)c2)sc2cccc(OC)c21 | 2.9% | -24.6% | -0.3% | 14.6µM* | -98.6* | 23.1µM*
CNC(=O)[C@@H]1CN(Cc2cccc(OC)c2OC)C[C@H]1CO | 51.6% | . | . | . | . | .
O=C(OCC1OC(n2ncc(=O)[nH]c2=O)C(OC(=O)c2ccccc2)C1OC(=O)c1ccccc1)c1ccccc1 (stereo unspecified) | -10.3% | -0.6% | -4.9% | ? | 5.8 | 16.4µM*
CC(C)NC(=O)C(=O)Nc1sc2c(c1C#N)CC(C)(C)OC2 | -24.0% | . | . | . | . | .
CC1CCN(S(=O)(=O)c2ccc3nc(-c4ccccn4)cc(C(=O)NCCN(C)Cc4ccccc4)c3c2)CC1 | 161.7% | 8.3% | 2.4% | 5.8µM* | -10.1 | 7.31µM*
Cc1ccc(NC(=O)C(=O)c2c[nH]c3ccccc23)cc1F | 7.4% | . | . | . | . | .
COc1ccc(NC(=O)c2cc(Br)ccc2Cl)c([N+](=O)[O-])c1 | -2.0% | -29.0% | -26.9% | -14.8% | -4.1 | 1.0%
O=C(CSc1nc2ccccc2s1)NC1CCSc2ccc(F)cc21 (stereo unspecified) | 39.3% | . | . | . | . | .
COc1ccc(C(=O)NC(CC(=O)O)c2cc([N+](=O)[O-])ccc2Cl)cc1 (stereo unspecified) | -7.7% | 11.7% | 0.5% | -9.6% | 30.5 | 0.1%
c1ccc(CNc2ncc(CN3CCC4(CCNCC4)C3)cn2)cc1 | 5.1% | . | . | . | . | .
COc1cc2c(cc1OC)CN(C(=O)c1ccc(S(=O)(=O)N(C)c3ccccc3)cc1)CC2 | -20.4% | -9.2% | ? | 14.6µM* | 2.3 | ?
CCCCNC(=O)C[C@@H]1C[C@@]2(C(=O)OC)CC(C)(C)CC=C2N(Cc2ccccc2)C1=O | -5.8% | -1.0% | -15.7% | ? | -27.8 | ?
O=C(c1nn(Cc2ccccc2)c(=O)c2ccccc12)N1CCN(CCOc2ccccc2)CC1 | -23.0% | . | . | . | . | .
Cc1ccccc1OCC(=O)N(Cc1nnc(-c2ccc(Cl)cc2)o1)C(C)C | 2.5% | -15.6% | -5.9% | 14.6µM* | -14.2 | ?
COC(=O)c1cccc(C#CC(NP(=O)(c2ccccc2)c2ccccc2)c2ccccc2)c1 (stereo unspecified) | ? | -27.7% | -18.9% | ? | -64.2* | 25.9µM*
O=C(c1cccc(F)c1)N1CCC2(CC1)CCN(c1ccncc1)CC2 | -16.1%[57.4 µM] | . | . | 18.4µM* | . | 7.31µM*
SMILES | ALOX12 inh | HT1080 IDH1KD tx | HT1080-NT tox | TDP1 cell noCPT | IL1B secr inh | DT40 TDP1 CPT
O=C(Nc1ccccc1Cl)Nc1c(N2CCCC2)c2ccccc2oc1=O | -11.9% | . | . | . | . | .
CC(=O)NCCNc1nc2c(-c3cccc(C)c3)nnn2c2ccc(Cl)cc12 | -7.0% | . | . | 21.5% | . | 14.2%
Cc1cc(Oc2nc3c(C)cccn3c(=O)c2/C=C(\C#N)S(=O)(=O)c2ccc(Cl)cc2)ccc1Cl | -14.8% | -0.1% | 0.3% | 23.1µM* | -10.2 | ?
S=C(NCCSc1ccc(Cl)cc1)NC1CCCC1 | 28.2µM* | . | . | . | . | .
CCN(C(=O)CN(C)S(=O)(=O)c1cc2c(cc1C)NC(=O)C(C)O2)c1cccc(C)c1 (stereo unspecified) | 4.7% | . | . | . | . | .
CC(=O)Nc1cccc(OCC(=O)Nc2cccc(S(=O)(=O)N3CCCC3)c2)c1 | -1.3% | -2.0% | -5.5% | 20.6µM* | 11.5 | 20.6µM*
COC(=O)[C@@]12CCCN1[C@H](c1ccc(-c3ccccc3)c(OC)c1)[C@H]1C(=O)N(C)C(=O)[C@H]12 | 12.6µM* | 4.9% | 5.5% | -28.7% | 7.1 | ?
O=C(NNC(=S)NC(=O)c1ccc(Br)cc1)c1ccc([N+](=O)[O-])cc1 | 44.7µM* | 3.1% | -9.2% | 23.1µM* | 11.0 | ?
CCc1ccc(-c2nc(-c3nc(-c4ccccc4)cs3)sc2C)cc1 | 30.1% | . | . | . | . | .
CCCCN(CC)C(=O)c1cc2c(=O)n3cccc(C)c3nc2n1C | 0.0% | . | . | 16.4µM* | . | ?

High-throughput results from PubChem.
